mHTT CaM bind: disrupts binding of mutant huntingtin to calmodulin; 190,000 compounds, 3.6% hits; inhibition, % at 15 µM; P42858; AlphaScreen His-mHTT/GST-CaM binding, luminescence;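 note: 0% = both proteins with DMSO and 100% = one protein alone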
Pf apPOL block: Pf-apPOL DNA polymerase inhibition; Recombinant Pf-apPOL, molecular beacon fluorescence, 1.5 h; inhibition, % at 10 µM; AID 1794808; 210,000 compounds, 0.25% hits
* marks the source's active call; other numbers are inactive results; . = no result given; ! = not active in a repeat. Only some compounds are listed: those with a hit (about 3.6% of all), similar ones and a draw of the others. Cut-off read from the data, not from the text of the source: active = inhibition above about 50%; inactive = the rest.

SMILES | mHTT CaM bind | Pf apPOL block
O=C(Nc1c(Cl)c(Cl)c(O)c(Cl)c1Cl)c1ccccc1 | 85* | -10
O=S(=O)(NC1CCCCCC1)c1ccc2nc(-c3ccccc3)[nH]c2c1 | 8 | -13
CCOc1ccc(NC(=O)CCN2CCN(C3c4ccccc4-c4ccccc43)CC2)cc1 | 4 | -1
COc1cccc(C2C=C(c3cccc(Br)c3)Nc3nnnn32)c1 (stereo not drawn) | -13 | -6
CCC(=O)Nc1c(-c2cccc(F)c2)nc2ccccn12 | -4 | 4
O=C1C(=Cc2ccc(Sc3ccccc3)o2)C(=O)c2ccccc21 | 37 | 0
COc1ccc2c(c1)NC1(CCN(C(=O)Cc3cccc(F)c3)CC1)c1cccn1-2 | 73* | 2
N#Cc1cccc(NC(=O)N2CCCC2c2nc(-c3ccc(F)cc3F)no2)c1 (stereo not drawn) | 4 | 0
CC1=NN(c2ccccc2)C(=O)/C1=C/c1cc([N+](=O)[O-])c(Cl)cc1Cl | 45 | -4
CC1(C(=O)NCc2cccc(F)c2)CCCN(C(=O)c2ccc(F)cc2)C1 (stereo not drawn) | -1 | 3
O=C(NC1CC1)c1ccccc1OCC1CCN(C(=O)c2cccc(Cl)c2)CC1 | 15 | 46
O=C(c1ccccn1)N1CCC(n2nc(-c3ccsc3)ccc2=O)CC1 | 32 | -6
CC(C)N1C/C(=C\c2cccs2)C(=O)/C(=C/c2cccs2)C1 | 54*! | 5
Fc1ccc(NC/C=C/c2ccco2)cc1Cl | 91* | -2
O=[N+]([O-])c1ccccc1CN1CCOCC1 | 2 | 3
COc1ccccc1NC(=O)N1CCC2(CC1)Nc1cc(F)ccc1-n1cccc12 | 57* | -9
CN(C)c1cccc(C(=O)N2CCC(CCOc3ccc(F)cc3)CC2)c1 | 93* | -2
Cc1nn(-c2ccccc2)c2nc(N3CCC(NC(=O)c4ccc(F)cc4)CC3)sc12 | 1 | -3
O=C(c1cc2n(n1)CCCN(Cc1ccccc1)C2=O)N1CCN(c2ccccc2)CC1 | 11 | 5
Cc1ccc(S(=O)(=O)N=C2C=C(NS(=O)(=O)c3ccccc3)C(=O)c3ccccc32)cc1 | 66* | 5
Cc1ccc(-c2ncc(C(=O)N3CCCC3)c(N3CCCCC3)n2)cc1 | 22 | -6
O=C(CCS(=O)(=O)c1ccccc1)NC1CC(=O)N(C2CC2)C1 (stereo not drawn) | -10 | -4
COc1cccc2cc(-c3nc(Nc4ccccc4)sc3C)c(=O)oc12 | 9 | -5
COc1cccc2cc(C(N)=O)c(=Nc3ccc(C(N)=O)cc3)oc12 | -18 | 1
COc1cccc(CN2CCc3c(cc(C(=O)Nc4cc(OC)cc(OC)c4)n3C)C2)c1 | 62* | -2
SMILES | mHTT CaM bind | Pf apPOL block
NC(=O)c1cccc2c1NC(C(=O)O)C1CC=CC21 (stereo not drawn) | 71* | 1
O=C(Nc1ccc(Cl)c(Cl)c1)c1ccc(F)c(S(=O)(=O)NCc2cccs2)c1 | 81* | 5
O=C(Nc1cccc(-c2ccc(N3CCCCC3)nn2)c1)c1ccccc1[N+](=O)[O-] | 12 | 3
COc1cccc(-c2noc(C3CCCN3C(=O)c3ccc(C)s3)n2)c1 (stereo not drawn) | -6 | -5
O=C(Cc1cccs1)NCCOc1ccc(-c2ccccn2)nn1 | 100* | -2
C=CCOc1c(Cl)cc(/C=C2\C(=O)ON=C2C)cc1OC | 35 | -1
Cn1nc(C(=O)NCc2ccccc2)c2c1CCN(C(=O)COc1ccccc1)C2 | 56* | -9
O=C(Nc1cccn2cnnc12)c1ccncc1 | -5 | -2
Cc1cc(/C=C2\NC(=O)NC2=O)c(C)n1-c1cccc(I)c1 | 91* | 1
CCc1ccc(NC(=O)c2ccc([N+](=O)[O-])cc2)cc1 | 4 | -4
O=C(Nc1nc(CC(=O)N2CCN(c3ncccn3)CC2)cs1)C1CCCC1 | -10 | -15
O=[N+]([O-])c1ccccc1/C=C/CN1CCN(c2cccc(Cl)c2)CC1 | 59* | -3
CCC(=O)Nc1nc(C)c(-c2csc(Nc3ccccn3)n2)s1 | 41 | 0
CCOc1ccc(S(=O)(=O)Nc2cnc3ccccc3c2)cc1 | -4 | 8
Cc1cccc(C(C)C)c1NS(=O)(=O)c1ccc([N+](=O)[O-])cc1 | 26 | -1
O=C(c1ccc(Br)cc1)N1CCC(n2c(-c3ccco3)nc3cccnc32)C1 (stereo not drawn) | 84* | -3
COc1ccc(C2=C/C(=C\c3cccs3)C(=O)O2)cc1 | 7 | -12
Cc1ccc(NC(=O)c2cc(S(=O)(=O)NCCc3ccccc3)ccc2F)cc1Cl | 5 | 1
O=S(=O)(c1cccnc1)N1CCN(Cc2nnnn2-c2ccc(F)c(F)c2)CC1 | -9 | -7
OC(COC12CC3CC(CC(C3)C1)C2)CN1CCN(c2cccc(Cl)c2)CC1 (stereo not drawn) | 22 | -12
COc1ccc(OC)c(C2Oc3c(OC)cccc3C3CC(c4cccs4)=NN32)c1 (stereo not drawn) | 2 | -13
CCOc1ccc(N2COc3ccc(Cl)cc3C2)cc1 | 81* | -7
C=CCOc1ccccc1CNc1ccc(C)cc1 | 54* | 0
Cc1ccc2[nH]cc(CCN3CC(C(=O)Nc4cc(Cl)ccc4C)CC3=O)c2c1 (stereo not drawn) | 49 | -4
COCCC1CCN(C(=O)c2ccc(OC)cc2C)CC1 | -3 | -8
SMILES | mHTT CaM bind | Pf apPOL block
COc1cc(C2c3c(-c4ccc(F)cc4)n[nH]c3C(=O)N2c2ccccc2)ccc1O (stereo not drawn) | 78* | -1
Clc1ccc(CN2CCc3nc(N4CCN(c5ncccn5)CC4)ncc3C2)cc1 | 100* | -2
COC(=O)c1cccc(NC(=S)NC(=O)c2ccco2)c1 | . | -2
CC(=O)C1=C(O)C(=O)N(c2ccc(F)cc2)C1c1ccc([N+](=O)[O-])cc1 (stereo not drawn) | 3 | -4
COCCN=C1Nc2ccccc2NC12CCCN(C(=O)c1ccccc1Cl)C2 (stereo not drawn) | 13 | -1
O=C(c1cn(-c2ccc(F)cc2F)c(=O)c2ccccc12)N1CCC(Cc2ccccc2)CC1 | 61* | -4
CCCNc1cc(N2CCCC(CCC(=O)Nc3ccccc3)C2)ncn1 (stereo not drawn) | 0 | -6
CCc1ccccc1N(CC(=O)Nc1ccccc1C(=O)NC(C)C)S(C)(=O)=O | -1 | -3
CN1CC(C(=O)NC23CC4CC(CC(C4)C2)C3)CC1=O (stereo not drawn) | -6 | .
CCc1ccc(C2C(C#N)=C(SCC(=O)c3ccc([N+](=O)[O-])cc3)NC(C)=C2C(C)=O)cc1 (stereo not drawn) | 60* | 2
O=C1/C(=C/c2cccs2)CC/C1=C\c1cccs1 | 23 | -4
COc1ccc(S(=O)(=O)CCC(=O)Nc2nnc(-c3ccc(C)cc3C)o2)cc1 | 15 | -3
CCOc1ccc(NC(=O)C(C)Oc2ccccc2)cc1 (stereo not drawn) | -8 | 1
Cc1cc(C)c(O)c(N=Cc2cc3c(cc2[N+](=O)[O-])OCO3)c1 | 52* | -2
O=C(Nc1ccccc1F)c1cnc(-c2ccccc2)nc1-c1ccncc1 | -12 | -2
O=C1c2cccc([N+](=O)[O-])c2C(=O)c2cccc([N+](=O)[O-])c21 | 9 | 2
Cc1cc(OCC(=O)Nc2cccc(C)c2C)nc(N2CCCC(C)C2)n1 (stereo not drawn) | 0 | 1
CCCNC(=O)Cn1ccc2sccc2c1=O | -5 | 2
COc1ccc(-c2c(C)oc3cc(OCC=C(C)C)ccc3c2=O)cc1 | 3 | -9
Cc1ccc(O)c(CN2CCCn3cccc3C2c2cccc(O)c2)c1 (stereo not drawn) | 100* | -4
C=CCn1c(-c2ccc(OC)c(OC)c2)csc1=Nc1ccccn1 | 34 | -3
CCCNC(=O)C1CCCN(c2ncc(-c3ccc(C)cc3)cn2)C1 (stereo not drawn) | -11 | -3

Source: PubChem
